Assay results as given in PubChem BioAssay (EPA / NIEHS).
Where “and” joins values, the source holds several entries; their conditions need not be identical. Equal entries are not always repeated. Some compounds were tested as several samples or in several runs, with calls that do not always agree. Calls of active or inactive are those of the source. The calls were made as follows: active = hit-call score of the fitted dose curve at least 0.9, where 1 is the maximum; inactive = score below 0.9.

Experiments:
[1] = read-out: Plasminogen activator inhibitor-1 (PAI1), SERPINE1 (gene 5054); experiment: BSK_MyoF_PAI1: BioMAP Diversity Plus: MyoF Assay for Plasminogen activator inhibitor-1 (PAI1) Biomarker Activity (AID 2284256); conditions: primary human lung fibroblasts;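 as to outcome: PAI-1 protein level measured by ELISA in fibroblast cultures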
Method in brief: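 ELISA read-out of PAI-1 from primary human lung fibroblast cultures 24 h after dosing; gain-of-signal fit versus DMSO control.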

[2] = read-out: Interleukin-8 (IL8), CXCL8 (gene 3576); experiment: BSK_MyoF_IL8: BioMAP Diversity Plus: MyoF Assay for Interleukin-8 (IL8) Biomarker Activity (AID 2284261); conditions: primary human lung fibroblasts
Method in brief: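 ELISA read-out of IL-8 from primary human lung fibroblasts, 24 h post-dose; positive-direction curve fitting relative to DMSO vehicle baseline.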

[3] = read-out: Decorin, DCN (gene 1634); experiment: BSK_MyoF_Decorin: BioMAP Diversity Plus: MyoF Assay for Decorin Biomarker Activity (AID 2284265); conditions: primary human lung fibroblasts
Method in brief: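 Human lung fibroblasts in the MyoF system were exposed to compound for 24 h, after which decorin was quantified by ELISA. Activity was fitted in the positive direction relative to DMSO negative control.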

[4] = BSK_MyoF_SRB: Viability Assessment in the BioMAP Diversity Plus: MyoF Assay (AID 2284267); conditions: primary human lung fibroblasts;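 also: total protein by SRB absorbance in parallel cultures as cytotoxicity measure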
Method in brief: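 Cytotoxicity read-out: after 10% TCA fixation, parallel human lung fibroblast cultures were stained with 0.1% SRB at 24 h post-dosing and read at 560 nm; DMSO served as baseline.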

[5] = read-out: Matrix Metallopeptidase 1 (MMP1), MMP1 (gene 4312); experiment: BSK_MyoF_MMP1: BioMAP Diversity Plus: MyoF Assay for Matrix Metallopeptidase 1 (MMP1) Biomarker Activity (AID 2284268); conditions: primary human lung fibroblasts
Method in brief: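 ELISA readout of MMP1 in primary human lung fibroblast cultures, 24 h post-dosing. Gain of signal versus DMSO vehicle control defines activity. Parallel SRB staining (0.1% after 10% TCA fixation, 560 nm) flags overt cytotoxicity.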

[6] = read-out: TIMP metallopeptidase inhibitor 1 (TIMP1), TIMP1 (gene 7076); experiment: BSK_MyoF_TIMP1: BioMAP Diversity Plus: MyoF Assay for TIMP metallopeptidase inhibitor 1 (TIMP1) Biomarker Activity (AID 2284269); conditions: primary human lung fibroblasts
Method in brief: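 Primary human lung fibroblasts, MyoF multiplex system; chemical exposure 24 h; TIMP-1 by ELISA; positive fitting direction vs DMSO control.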

[7] = read-out: Interferon-inducible T-cell alpha chemoattractant (ITAC), CXCL11 (gene 6373); experiment: BSK_hDFCGF_ITAC: BioMAP Diversity Plus: hDFCGF Assay for Interferon-inducible T-cell alpha chemoattractant (ITAC) Biomarker Activity (AID 2284251); conditions: primary human foreskin fibroblasts
Method in brief: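 Measured by ELISA, the chemokine level serves as the endpoint in human skin fibroblast primary cultures 24 h after compound addition. Increases relative to DMSO-treated wells define activity.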

[8] = read-out: Plasminogen activator inhibitor-1 (PAI1), SERPINE1 (gene 5054); experiment: BSK_KF3CT_PAI1: BioMAP Diversity Plus: KF3CT Assay for Plasminogen activator inhibitor-1 (PAI1) Biomarker Activity (AID 2284252); conditions: primary human keratinocytes with fibroblasts
Method in brief: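 PAI-1 levels quantified by ELISA after 24 h compound exposure of primary human skin keratinocytes co-cultured with fibroblasts. Activity is the gain relative to DMSO; cytotoxicity tracked in parallel cultures via SRB staining.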

[9] = read-out: Monocyte Chemoattractant Protein-1 (MCP1), CCL2 (gene 6347); experiment: BSK_IMphg_MCP1: BioMAP Diversity Plus: IMphg Assay for Monocyte Chemoattractant Protein-1 (MCP1) Biomarker Activity (AID 2284253); conditions: primary human endothelial cells with macrophages
Method in brief: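 ELISA readout of MCP-1 at 24 hours in IMphg co-cultures of venular endothelial cells and macrophages, normalised to DMSO; parallel cultures stained with sulforhodamine B for overt cytotoxicity.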

[10] = read-out: Interleukin-8 (IL8), CXCL8 (gene 3576); experiment: BSK_KF3CT_IL8: BioMAP Diversity Plus: KF3CT Assay for Interleukin-8 (IL8) Biomarker Activity (AID 2284254); conditions: primary human keratinocytes with fibroblasts
Method in brief: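 Human primary keratinocyte plus foreskin fibroblast co-culture dosed with test chemicals; IL-8 measured by ELISA 24 h after dosing. Activity fitted in the positive direction relative to DMSO negative control.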

[11] = read-out: Macrophage Inflammatory Protein-1 Alpha (MIP1a), CCL3 (gene 6348); experiment: BSK_IMphg_MIP1a: BioMAP Diversity Plus: IMphg Assay for Macrophage Inflammatory Protein-1 Alpha (MIP1a) Biomarker Activity (AID 2284255); conditions: primary human endothelial cells with macrophages
Method in brief: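 MIP-1a protein levels were quantified by ELISA after 24 h treatment of human endothelial cell–macrophage co-cultures, compared with DMSO. Parallel cultures were fixed with TCA and stained with 0.1% SRB to gauge overt cytotoxicity.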

[12] = read-out: CD69, CD69 (gene 969); experiment: BSK_IMphg_CD69: BioMAP Diversity Plus: IMphg Assay for CD69 Biomarker Activity (AID 2284257); conditions: primary human endothelial cells with macrophages
Method in brief: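 Readout is ELISA for CD69 in primary human venular endothelial cell/macrophage co-culture, taken at 24 h post-dosing. SRB staining of parallel cultures gauged overt cytotoxicity; signal increase versus DMSO defined activity.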

[13] = read-out: Eotaxin 3, CCL26 (gene 10344); experiment: BSK_BF4T_Eotaxin3: BioMAP Diversity Plus: BF4T Assay for Eotaxin 3 Biomarker Activity (AID 2284258); conditions: primary human bronchial epithelial cells with fibroblasts
Method in brief: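 ELISA measurement of Eotaxin-3 after 24 h chemical exposure in a bronchial epithelial/dermal fibroblast co-culture, with DMSO as baseline. Parallel SRB staining (0.1% SRB after 10% TCA fixation, 560 nm) flagged overt cytotoxicity.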

[14] = read-out: Monocyte Chemoattractant Protein-1 (MCP1), CCL2 (gene 6347); experiment: BSK_BF4T_MCP1: BioMAP Diversity Plus: BF4T Assay for Monocyte Chemoattractant Protein-1 (MCP1) Biomarker Activity (AID 2284259); conditions: primary human bronchial epithelial cells with fibroblasts
Method in brief: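 MCP-1 ELISA readout taken 24 h after dosing in the BF4T system (bronchial epithelial cells plus dermal fibroblasts). Parallel SRB total-protein staining flagged cytotoxicity; DMSO served as baseline, positive fitting direction.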

[15] = read-out: Intercellular Adhesion Molecule 1 (ICAM1), ICAM1 (gene 3383); experiment: BSK_BF4T_ICAM1: BioMAP Diversity Plus: BF4T Assay for Intercellular Adhesion Molecule 1 (ICAM1) Biomarker Activity (AID 2284260); conditions: primary human bronchial epithelial cells with fibroblasts
Method in brief: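 ICAM-1 levels measured by ELISA after 24 h chemical treatment of bronchial epithelial cell/dermal fibroblast co-cultures, read against DMSO baseline. Overt cytotoxicity checked in parallel cultures by sulforhodamine B staining.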

[16] = read-out: CD90, THY1 (gene 7070); experiment: BSK_BF4T_CD90: BioMAP Diversity Plus: BF4T Assay for CD90 Biomarker Activity (AID 2284262); conditions: primary human bronchial epithelial cells with fibroblasts
Method in brief: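 CD90 levels by ELISA after 24 h treatment of human bronchial epithelial cell/dermal fibroblast cultures, analysed versus DMSO. Overt cytotoxicity checked in parallel cultures by sulforhodamine B staining.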

[17] = read-out: Interleukin-8 (IL8), CXCL8 (gene 3576); experiment: BSK_BF4T_IL8: BioMAP Diversity Plus: BF4T Assay for Interleukin-8 (IL8) Biomarker Activity (AID 2284263); conditions: primary human bronchial epithelial cells with fibroblasts
Method in brief: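 Human bronchial epithelial cells with dermal fibroblasts co-culture; IL-8 measured by ELISA 24 hours after dosing, fitted vs DMSO. Cytotoxicity tracked in parallel cultures by SRB total-protein staining.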

[18] = read-out: Interleukin-1 alpha (IL1a), IL1A (gene 3552); experiment: BSK_BF4T_IL1a: BioMAP Diversity Plus: BF4T Assay for Interleukin-1 alpha (IL1a) Biomarker Activity (AID 2284264); conditions: primary human bronchial epithelial cells with fibroblasts
Method in brief: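 ELISA read-out of IL-1α from bronchial epithelial cell/dermal fibroblast co-cultures 24 h after compound addition. Increases scored against DMSO negative control. Cytotoxicity monitored by sulforhodamine B staining of parallel cultures.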

[19] = read-out: KRT18 (gene 3875); experiment: BSK_BF4T_Keratin818: BioMAP Diversity Plus: BF4T Assay for Keratin 818 Biomarker Activity (AID 2284266); conditions: primary human bronchial epithelial cells with fibroblasts
Method in brief: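 Keratin 8/18 levels quantified by ELISA after 24 h chemical treatment of bronchial epithelial cell/dermal fibroblast co-cultures, fitted in positive direction relative to DMSO. Parallel SRB staining tracks overt cytotoxicity.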

[20] = read-out: Matrix Metallopeptidase 1 (MMP1), MMP1 (gene 4312); experiment: BSK_BF4T_MMP1: BioMAP Diversity Plus: BF4T Assay for Matrix Metallopeptidase 1 (MMP1) Biomarker Activity (AID 2284270); conditions: primary human bronchial epithelial cells with fibroblasts
Method in brief: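 MMP-1 quantified by ELISA in primary human bronchial epithelial/dermal fibroblast co-cultures, 24 hours post-dosing, with DMSO as baseline; parallel sulforhodamine B staining (560 nm) tracks overt cytotoxicity.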

In the case of CCCCC(CC)CO[N+](=O)[O-] (stereo not drawn), the outcome [1] is reported as “inactive”, the outcome [2] is reported as “inactive” and the outcome [3] is reported as “inactive”. For the same molecule, the outcome [4] was “inactive”, the AC50 [5] was 31.6 µM (active) and the outcome [6] was “inactive”.

For O=Cc1cccc(Oc2ccccc2)c1, the outcome [1] was “inactive”, the outcome [2] was “inactive” and the outcome [3] was “inactive”. The outcome [4] was “inactive”, the outcome [5] was “inactive” and the outcome [6] was “inactive”.

For O=C(O)C(F)(F)C(F)(F)C(F)(F)C(F)(F)C(F)(F)C(F)(F)C(F)(F)C(F)(F)C(F)(F)C(F)(F)F, the AC50 [7] was 5.59 µM (active), the AC50 [8] was 2.66 µM (active) and 4.56 µM (active) and the outcome [9] was “inactive”. The AC50 [10] was 3.33 µM (active) and 5.2 µM (active), the outcome [11] was “inactive” and the AC50 [1] was 5.52 µM (active) and 6.52 µM (active). The outcome [12] was “inactive”, the AC50 [13] was 3.14 µM (active) and 3.33 µM (active) and the AC50 [14] was 5.55 µM (active) and 5.18 µM (active). For the same molecule, the AC50 [15] was 5.15 µM (active) and 4.51 µM (active), the AC50 [2] was 6.34 µM (active) and 6.43 µM (active) and the AC50 [16] was 4.83 µM (active). The outcome [16] was “inactive”, the AC50 [17] was 5.82 µM (active) and 5.74 µM (active) and the AC50 [18] was 5.56 µM (active) and 6.17 µM (active). For the same molecule, the AC50 [3] was 5.02 µM (active) and 5.16 µM (active), the AC50 [19] was 5.05 µM (active) and 5.17 µM (active) and the AC50 [4] was 5.01 µM (active) and 5.05 µM (active). The outcome [5] was “inactive”, the AC50 [6] was 4.33 µM (active) and 5.2 µM (active) and the AC50 [20] was 5.11 µM (active) and 5.66 µM (active).

With CCNc1nc(NC(C)(C)C)nc(SC)n1 the outcome [1] was “inactive”, the outcome [2] was “inactive” and the outcome [3] was “inactive”. The outcome [4] was “inactive”, the AC50 [5] was 31.5 µM (active) and the outcome [6] was “inactive”.

For CC(C)CCCCCCOC(=O)c1ccccc1C(=O)OCCCCCCC(C)C, the outcome [1] was “inactive”, the outcome [2] was “inactive” and the outcome [3] was “inactive”. The outcome [4] was “inactive”, the outcome [5] was “inactive” and the outcome [6] was “inactive”.

In the case of COC[C@H](C)N(C(=O)CCl)c1c(C)csc1C, the outcome [1] is reported as “inactive”, the outcome [2] is reported as “inactive” and the outcome [3] is reported as “inactive”. The outcome [4] was “inactive”, the outcome [5] was “inactive” and the outcome [6] was “inactive”.

With CCOP(=S)(OCC)SCCS(=O)(=O)CC the outcome [1] was “inactive”, the outcome [2] was “inactive” and the outcome [3] was “inactive”. For the same molecule, the outcome [4] was “inactive”, the outcome [5] was “inactive” and the outcome [6] was “inactive”.

For COP(=S)(OC)Oc1cc(Cl)c(Cl)cc1Cl, the outcome [1] was “inactive”, the AC50 [2] was 4.59 µM (active) and the outcome [3] was “inactive”. For the same molecule, the outcome [4] was “inactive”, the AC50 [5] was 20 µM (active) and the outcome [6] was “inactive”.
